Measurements reported in PubChem BioAssay (NCI).
This is part of a sample that, as a whole, favours compounds with a hit. Of some 79,000 tested, about 15% had one in any assay. Cut-off read from the data, not from the text of the source: active = growth inhibition above about 70%; inactive = the rest.

Tests used:
[1] = NCI Yeast Anticancer Drug Screen. Data for the rad50 strain (AID 155);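 note: 0% = growth of vehicle-only cultures of the same strain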; settings: S. cerevisiae rad50 strain growth inhibition; at 50.0 µM; hits give high values
Procedure, shortened: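 A DNA repair-deficient yeast mutant serves as the test organism; compound-induced growth inhibition is calculated against vehicle-treated cells.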

[2] = NCI Yeast Anticancer Drug Screen. Data for the mec2-1 strain (AID 157); settings: S. cerevisiae mec2-1 strain, at 50.0 µM, hits give high values
Procedure, shortened: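 mec2-1 yeast strain, carrying an alteration in DNA damage repair or cell cycle control, was exposed to compounds; growth inhibition was measured relative to vehicle-treated controls.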

[3] = NCI Yeast Anticancer Drug Screen. Data for the sgs1 mgt1 strain (AID 161);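 note: 0% = growth of cultures given vehicle only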; settings: S. cerevisiae sgs1 mgt1 strain, at 50.0 µM, hits give high values
Procedure, shortened: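 Growth of a repair-deficient yeast mutant was monitored after compound treatment and expressed as inhibition relative to vehicle-treated cultures.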

[4] = NCI Yeast Anticancer Drug Screen. Data for the cln2 rad14 strain (AID 165);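 note: 0% = growth equal to vehicle treated cultures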; settings: S. cerevisiae cln2 rad14 strain, at 50.0 µM, hits give high values
Procedure, shortened: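 Yeast carrying cln2 and rad14 alterations (cell cycle control and DNA damage repair) were exposed to compounds. Growth inhibition was measured against vehicle-treated controls.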

[5] = NCI Yeast Anticancer Drug Screen. Data for the bub3 strain (AID 167); settings: S. cerevisiae bub3 mutant strain, at 50.0 µM, hits give high values
Procedure, shortened: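 Inhibition values come from growth of compound-treated mutant yeast normalised to vehicle-treated controls.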

[6] = NCI Yeast Anticancer Drug Screen. Data for the mlh1 rad18 strain (AID 175); settings: S. cerevisiae mlh1 rad18 strain growth inhibition; at 50.0 µM; hits give high values
Procedure, shortened: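 Growth inhibition of the yeast strain was measured after compound exposure and expressed relative to vehicle-treated controls. The strain carries defined defects in DNA damage repair.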

Measured: growth inhibition

CC(C)(C)NCC(O)c1ccc(O)c(CO)n1 (configuration not stated)
inactive: [1] 1.3% | [2] -8.05% | [3] -19.4% | [4] 9.05% | [5] -8.9% | [6] -3.3%

CCc1cccc(CC)c1NC(=O)c1ccccc1Cl
inactive: [1] 7.9% | [2] 24.6% | [3] 31.3% | [4] 0.8% | [5] 26.1% | [6] 26.8%

COC(=O)CC(C)N(c1ccc(OC)cc1)S(=O)(=O)c1ccc(C)cc1 (configuration not stated)
inactive: [1] 18.4% | [2] 4.05% | [3] 14.3% | [4] -46% | [5] 17.6% | [6] 10.3%

COC(=O)c1nc[nH]c1C(=O)OC
inactive: [1] 10.2% | [2] -25.9% | [3] 15.8% | [4] 4% | [5] -0.8% | [6] 12.6%

C[s+]1c2ccccc2c2ccccc21
inactive: [1] -65.8% | [2] -46.4% | [3] -32.9% | [4] -22.6% | [5] -13.2% | [6] -49.8%

C=Cc1c(C)c2cc3[nH]c(cc4nc(cc5nc(cc1[nH]2)C(C)=C5CCC(=O)OC)C(CCC(=O)OC)=C4C)c(C)c3C=C
inactive: [1] 8.1% | [2] 6.45% | [3] 10.3% | [4] 13.1% | [5] -1.05% | [6] -5.85%

O=[N+]([O-])c1ccc2nc(-c3ccccc3[N+](=O)[O-])[nH]c2c1
inactive: [1] 0.2% | [2] 0.85% | [3] 2.5% | [4] -49.5% | [5] -7.35% | [6] -5.15%

CN(C(=S)NNC(=O)C1CCC(=O)N1)c1ccccc1 (configuration not stated)
inactive: [1] 23.2% | [2] -2% | [3] 3.3% | [4] 13.7% | [5] 21.4% | [6] 26.9%

Brc1ccc(-c2nnc(-c3ccc(Br)cc3)o2)cc1
inactive: [1] 14.8% | [2] -4.6% | [3] -0.8% | [4] -4.7% | [5] 0.25% | [6] 1.4%

Cn1c(-c2ccccc2)c/c(=N\NS(C)(=O)=O)c2cc(S(=O)(=O)O)ccc21
inactive: [1] -7.1% | [2] -27.7% | [3] -0.25% | [4] -3% | [5] 11.2% | [6] 10.2%

CC(C)C(=O)OCc1ccc(Cl)cc1
inactive: [1] 29.8% | [2] 38.3% | [3] 21.8% | [4] 12.1% | [5] 26.8% | [6] 17.4%

CC(=O)Nc1ccc(-c2nnc(SCC(=O)Nc3cccc(C)c3)o2)cc1
inactive: [1] 5.2% | [2] 14.7% | [3] 32% | [4] 24% | [5] 9.7% | [6] -7.75%

CCCCCN(CCCCC)C(=O)C(C)C
inactive: [1] -4.45% | [2] 7.8% | [3] 4.6% | [4] -30.1% | [5] -2% | [6] 5.8%

Cc1ncc([N+](=O)[O-])n1CCSC(N)=O
inactive: [1] -6.75% | [2] -13.6% | [3] -11.2% | [4] 11.4% | [5] 16.8% | [6] 33.5%

CCOc1ccc(OCC)c(NC(C)=O)c1
inactive: [1] -1.95% | [2] 4.05% | [3] 3.95% | [4] 5.5% | [5] 13.8% | [6] -3.6%

c1ccc2c(-c3nn[nH]n3)nccc2c1
inactive: [1] 11.6% | [2] -16.2% | [3] -6.5% | [4] -16.9% | [5] -19.9% | [6] -10.9%

CC(=O)N1CCNC(c2ccccc2)C1(C)C (configuration not stated)
inactive: [1] -3.05% | [2] -6.95% | [3] -11.3% | [4] -9.3% | [5] -13.4% | [6] 3.85%

Cc1ccc(N2C(=O)/C(=C/c3ccc(N(CCC#N)CCC#N)cc3)N=C2COc2ccc(Cl)cc2Cl)cc1
inactive: [1] -0.2% | [2] -26.9% | [3] -7.25% | [4] -17.8% | [5] -36.1% | [6] -25.9%

C(=C1\COC(c2ccccc2)=N1)/c1ccc2c(c1)OCO2
inactive: [1] -13.2% | [2] 14.8% | [3] 13.8% | [4] -19.6% | [5] -5% | [6] 26.9%

CN1C=CCC(C=O)C1 (configuration not stated)
inactive: [1] -13.5% | [2] -4.5% | [3] 0.05% | [4] -3.7% | [5] 1.65% | [6] -7.2%

CC1(C)OC[C@@H](N)[C@@H](O)CO1
inactive: [1] -9.35% | [2] 12.6% | [3] 0.05% | [4] -31.9% | [5] 0.55% | [6] 1.95%

O=C1C=CC(=O)C2C1C21C2CCCC(C2)C2CCCC1C2 (configuration not stated)
inactive: [1] -11.2% | [2] 16.3% | [3] 4.05% | [4] -23% | [5] -0.65% | [6] 20.1%

Cc1ccc(C(C)C)cc1[N+](=O)[O-]
inactive: [1] 9.9% | [2] -3.55% | [3] -17.7% | [4] -41% | [5] -13.6% | [6] -21.3%

O=C(CC(=O)n1nc(-c2ccccc2)c(N=Nc2ccc(Cl)cc2)c1-c1ccccc1)Nc1ccc(Cl)cc1
inactive: [1] -6.75% | [2] -19.1% | [3] -11.9% | [4] -19.3% | [5] -11.1% | [6] -16.8%

CCOC(=O)c1cn(CC)c2cc3c(cc2c1=O)SCS3
inactive: [1] -37.3% | [2] -18.9% | [3] -16.6% | [4] 29.9% | [5] 19.4% | [6] 41%

CCNc1nc2c(ncn2C2CC(O)C(COP(=O)(O)O)O2)c(=O)[nH]1 (configuration not stated)
inactive: [1] 18.9% | [2] 15.2% | [3] 27.3% | [4] 11.8% | [5] 13.2% | [6] -16.1%

CCC(=O)C(CC)c1ccccc1OC (configuration not stated)
inactive: [1] 8.75% | [2] -8.35% | [3] 4.65% | [4] 16.5% | [5] 5.45% | [6] 15%

Cc1ccc(O)c(C(=O)c2ccccc2C(=O)O)c1
inactive: [1] 15% | [2] -11.9% | [3] -6.95% | [4] 44.4% | [5] 4.9% | [6] 22.4%

Nc1nc2scnc2c(=O)[nH]1
inactive: [1] 7.1% | [2] -4.35% | [3] -3.25% | [4] -7.95% | [5] -8.5% | [6] 8.35%

O=C(Cc1ccccc1)N/N=C\Cc1ccccc1
inactive: [1] -4.85% | [2] 22.8% | [3] 20.8% | [4] -14.1% | [5] -2.35% | [6] 2.25%

O=C(O)CC(NC(=O)CP(=O)(O)O)C(=O)O (configuration not stated)
inactive: [1] -9.4% | [2] -21.9% | [3] -10.6% | [4] 2% | [5] -8.5% | [6] -13.1%

O=NN(Cc1ccc(Cl)cc1)NC1=NCCN1
inactive: [1] 5.55% | [2] 14.3% | [3] 3.75% | [4] -3.65% | [5] 15.2% | [6] 29.6%

CN1/C(=C/C=C/C=C/C=C2C(=O)c3ccccc3C2=O)C(C)(C)c2ccccc21
inactive: [1] -13.6% | [2] 10.5% | [3] 16.1% | [4] -39.5% | [5] -8.9% | [6] 26.8%

COC(=O)C1C(=O)C2OC1C1OC(C)(C)OC21 (configuration not stated)
inactive: [1] 7.75% | [2] -12.1% | [3] -12.1% | [4] -52.4% | [5] 1.7% | [6] -0.95%

O=c1[nH]nc(Sc2ccccc2)c2nncn12
inactive: [1] 15.7% | [2] -1.05% | [3] -5.45% | [4] -16.6% | [5] -4.7% | [6] 24.6%

CN1C(c2ccccc2)NC(=O)C12CCN(CCCC(=O)c1ccccc1)CC2 (configuration not stated)
inactive: [1] 63.5% | [2] 39.7% | [3] 53.2% | [4] 19.5% | [5] 17.9% | [6] 45.2%

CCOC(=O)Cc1cc(Cl)c2ccc(Cl)cc2n1
inactive: [1] 32.1% | [2] -2% | [3] 23.2% | [4] 11.6% | [5] 36.4% | [6] 40.4%

O[C@@H]1CC2(Cl)CC1(Cl)C(Cl)=C2Cl (some centres not stated)
inactive: [1] 19.4% | [2] 5.5% | [3] 11.7% | [4] -2.05% | [5] -4.1% | [6] 18.5%

CCOC(=O)CS(=O)(=O)C1CCCCC1c1cc(OC)c(OC)c(OC)c1 (configuration not stated)
inactive: [1] 3.25% | [2] -3.2% | [3] -5% | [4] -6.7% | [5] 0.6% | [6] 10.4%

N#Cc1[nH]c(=S)[nH]c1N
inactive: [1] 4.1% | [2] -7.85% | [3] 2.6% | [4] 6.05% | [5] 11.8% | [6] -40.8%

CCCCCCn1cnc2c(=O)[nH]c(N)nc21
inactive: [1] -2% | [2] 3.5% | [3] -17.2% | [4] -7.05% | [5] -8.65% | [6] -10.2%

CC1CCCC(C)C1O (configuration not stated)
inactive: [1] -19.7% | [2] -28.1% | [3] -13.9% | [4] 12.3% | [5] -4.6% | [6] -14.1%
